# Results from PubChem BioAssay.
# The source made the active and inactive calls.
# Experiments:
# [1] = system: PRMT1 (protein arginine N-methyltransferase 1); test: small molecules binding arginine methyltransferase PRMT1 – biochemical, small-molecule microarray, 635 nm fluorescence, primary screen (AID 1088); conditions: higher = more signal;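 also: binding of Prmt1 protein to compounds spotted on small-molecule microarray slides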
# [2] = growth effects on S. cerevisiae YJM789 – YJM789 clinical isolate, OD600, 24 h, basal, primary screen (AID 1089); conditions: higher = more signal, called active from +8 up or from −8 down;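 also: growth of clinical yeast isolate S. cerevisiae YJM 789 seeded 1000 cells per well; test concentration not given here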
# [3] = S. pombe growth modifiers, basal conditions – strain 972, OD600, 24 h, no modulator, primary screen (AID 1090);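 also: basal condition with compound alone and no growth modifier present; test concentration not given here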; conditions: S. pombe 972 growth, higher = more signal, called active from +8 up or from −8 down
# [4] = budding yeast growth modifiers under rapamycin – strain BY4716, OD600, 96 h, primary screen (AID 1091); also: test concentration not given here; conditions: S. cerevisiae BY4716 + rapamycin, higher = more signal, called active from +8 up or from −8 down
# [5] = biological target: Torsin-1A-interacting protein 2 (Homo sapiens) (UniProt Q8NFQ8); test: small molecules binding lysate-expressed LULL1 – cell lysate, human LULL1 lysate, 635/667 nm fluorescence, primary screen (AID 1092); conditions: small-molecule microarray, hLULL1 lysate binding, 635 nm fluorescence; higher = more signal;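 also: probe is lysate of COS7 cells overexpressing human LULL1; score merges per-feature 667 nm fluorescence with signal-to-noise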
# [6] = optical density change of DRC41 E. coli – strain DRC41, OD650, 24 h, E. coli filamentation project, primary screen (AID 1093);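 also: MC1000 strain lacking acrAB efflux and sulA so SOS filamentation is blocked; test concentration not given here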; conditions: E. coli DRC41 growth, higher = more signal, called active from +8 up or from −8 down
# [7] = probe aLefty2 binding to arrayed compounds – biochemical, biotinylated probe, 635/667 nm fluorescence, primary screen (AID 1094); conditions: small-molecule microarray, higher = more signal;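 also: score merges spot fluorescence near 667 nm with spot signal-to-noise ratio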
# [8] = system: Noggin (protein binding on small-molecule microarray); test: small molecules binding Noggin protein – biochemical, 635/667 nm fluorescence, primary screen (AID 1095); conditions: 635 nm fluorescence, higher = more signal;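 also: score merges 667 nm feature fluorescence with signal to noise over triplicate slides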
# [9] = biological target: Neurogenic locus notch homolog protein 3 (Homo sapiens) (UniProt Q9UM47); test: small molecules binding NOTCH3 protein – biochemical, 635/667 nm fluorescence, primary screen (AID 1096); conditions: small-molecule microarray, 635 nm fluorescence, higher = more signal
# [10] = probe aEGFR binding to arrayed compounds – biochemical, biotinylated probe, 635/667 nm fluorescence, primary screen (AID 1097); conditions: small-molecule microarray, higher = more signal;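 also: probe is a biotinylated anti-EGFR antibody binding compounds printed on slides; score combines fluorescence near 667 nm and signal to noise of each spot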
# Chain of Neurogenic locus notch homolog protein 3 (Homo sapiens) (Q9UM47 whole entry, looked up): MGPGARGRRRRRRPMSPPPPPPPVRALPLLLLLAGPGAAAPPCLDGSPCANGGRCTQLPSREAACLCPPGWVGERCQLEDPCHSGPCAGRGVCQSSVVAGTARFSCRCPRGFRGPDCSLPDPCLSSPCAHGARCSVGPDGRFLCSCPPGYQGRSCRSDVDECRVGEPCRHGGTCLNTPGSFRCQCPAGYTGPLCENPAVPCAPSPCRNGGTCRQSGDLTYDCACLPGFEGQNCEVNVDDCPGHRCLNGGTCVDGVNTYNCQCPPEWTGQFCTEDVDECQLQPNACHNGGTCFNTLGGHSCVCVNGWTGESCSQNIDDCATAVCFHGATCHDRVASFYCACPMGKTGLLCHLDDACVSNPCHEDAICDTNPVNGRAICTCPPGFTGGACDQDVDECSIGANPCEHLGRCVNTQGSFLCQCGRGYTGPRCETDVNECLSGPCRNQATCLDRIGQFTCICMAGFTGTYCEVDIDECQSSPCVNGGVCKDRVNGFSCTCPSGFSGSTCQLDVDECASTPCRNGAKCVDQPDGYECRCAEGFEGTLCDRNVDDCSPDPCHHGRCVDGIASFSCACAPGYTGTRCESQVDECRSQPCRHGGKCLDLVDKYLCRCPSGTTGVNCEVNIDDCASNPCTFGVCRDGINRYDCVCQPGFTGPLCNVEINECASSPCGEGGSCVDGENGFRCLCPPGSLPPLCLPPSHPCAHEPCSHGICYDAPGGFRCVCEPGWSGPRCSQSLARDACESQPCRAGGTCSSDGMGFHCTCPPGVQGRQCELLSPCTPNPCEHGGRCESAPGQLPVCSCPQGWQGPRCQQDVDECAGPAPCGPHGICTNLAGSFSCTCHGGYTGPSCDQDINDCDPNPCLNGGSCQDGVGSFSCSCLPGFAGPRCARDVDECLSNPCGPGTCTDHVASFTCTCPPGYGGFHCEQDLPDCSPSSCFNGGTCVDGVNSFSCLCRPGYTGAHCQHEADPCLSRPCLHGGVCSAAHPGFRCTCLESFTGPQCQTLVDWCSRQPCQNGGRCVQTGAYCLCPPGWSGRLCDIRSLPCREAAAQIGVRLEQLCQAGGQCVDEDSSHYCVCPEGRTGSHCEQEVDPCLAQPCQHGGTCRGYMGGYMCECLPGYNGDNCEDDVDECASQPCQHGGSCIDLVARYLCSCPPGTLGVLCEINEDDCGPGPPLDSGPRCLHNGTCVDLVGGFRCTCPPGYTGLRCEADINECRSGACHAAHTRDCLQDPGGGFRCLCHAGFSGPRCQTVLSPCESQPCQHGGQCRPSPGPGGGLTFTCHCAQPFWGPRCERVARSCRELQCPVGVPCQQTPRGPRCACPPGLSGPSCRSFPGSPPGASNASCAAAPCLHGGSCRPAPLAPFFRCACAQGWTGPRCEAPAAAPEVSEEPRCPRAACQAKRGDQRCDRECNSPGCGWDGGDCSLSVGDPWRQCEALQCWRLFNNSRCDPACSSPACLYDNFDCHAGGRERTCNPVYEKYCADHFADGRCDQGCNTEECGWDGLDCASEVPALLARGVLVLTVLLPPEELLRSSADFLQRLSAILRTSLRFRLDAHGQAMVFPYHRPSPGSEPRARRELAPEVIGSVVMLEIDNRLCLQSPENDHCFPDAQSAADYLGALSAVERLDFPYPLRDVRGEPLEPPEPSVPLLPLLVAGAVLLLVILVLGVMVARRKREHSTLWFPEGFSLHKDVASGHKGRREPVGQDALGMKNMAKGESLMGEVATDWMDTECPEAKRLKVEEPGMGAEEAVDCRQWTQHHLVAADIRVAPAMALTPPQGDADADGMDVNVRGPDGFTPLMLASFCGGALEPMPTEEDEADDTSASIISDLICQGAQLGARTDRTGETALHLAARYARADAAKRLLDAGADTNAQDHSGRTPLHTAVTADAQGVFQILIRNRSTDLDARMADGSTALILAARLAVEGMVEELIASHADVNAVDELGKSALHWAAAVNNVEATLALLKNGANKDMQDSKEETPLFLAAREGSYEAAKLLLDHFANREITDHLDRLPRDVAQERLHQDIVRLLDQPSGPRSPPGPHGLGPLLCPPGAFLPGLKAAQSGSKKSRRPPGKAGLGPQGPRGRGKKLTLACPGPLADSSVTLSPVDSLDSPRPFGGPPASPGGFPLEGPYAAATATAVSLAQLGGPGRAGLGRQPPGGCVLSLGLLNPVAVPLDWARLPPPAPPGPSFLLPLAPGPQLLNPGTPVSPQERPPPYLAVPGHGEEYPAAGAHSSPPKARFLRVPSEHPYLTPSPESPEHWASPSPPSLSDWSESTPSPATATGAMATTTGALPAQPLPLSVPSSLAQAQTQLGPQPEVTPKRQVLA
# Chain of Torsin-1A-interacting protein 2 (Homo sapiens) (Q8NFQ8 whole entry, looked up): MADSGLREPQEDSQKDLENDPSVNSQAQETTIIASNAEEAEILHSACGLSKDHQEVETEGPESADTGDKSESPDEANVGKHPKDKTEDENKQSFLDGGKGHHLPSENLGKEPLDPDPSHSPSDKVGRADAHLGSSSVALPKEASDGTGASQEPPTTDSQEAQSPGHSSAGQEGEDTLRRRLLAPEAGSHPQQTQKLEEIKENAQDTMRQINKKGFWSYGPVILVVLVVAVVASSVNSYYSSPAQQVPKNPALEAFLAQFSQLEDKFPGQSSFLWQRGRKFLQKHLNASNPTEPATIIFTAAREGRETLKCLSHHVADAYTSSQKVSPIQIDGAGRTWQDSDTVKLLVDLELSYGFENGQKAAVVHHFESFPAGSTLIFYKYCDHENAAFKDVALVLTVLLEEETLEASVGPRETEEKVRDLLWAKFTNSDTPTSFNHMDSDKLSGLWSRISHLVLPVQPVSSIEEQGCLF
Structure (SMILES),composite z-score [1],z-score [2],z-score [3],z-score [4],composite z-score [5],z-score [6],composite z-score [7],composite z-score [8],composite z-score [9],composite z-score [10]
C#CCN(C/C=C/c1ccccc1)[C@H](CO)c1ccccc1,-0.019,-3.99 (inactive),-21.4 (active),-1.64 (inactive),0.0638,0.408 (inactive),-0.319,1.12,0.39,-0.215
O=C1C2C=CC(C(O)C=Cc3ccc([N+](=O)[O-])cc3)N(n3cnnc3)C2C(=O)N1Cc1ccccc1 (stereo not given),0.934,-0.785 (inactive),-3.83 (inactive),-0.0166 (inactive),1.92,-0.0783 (inactive),0.292,-0.0663,0.989,-0.0703
COCCOC(=O)N1C(=O)[C@@]2(c3cc(C#CC4(O)CCCCCC4)ccc31)[C@H](C(=O)Nc1nc3ccccc3s1)[C@H]1C(=O)O[C@H](c3ccccc3)[C@H](c3ccccc3)N1[C@@H]2c1ccccc1OCCO,1.55,0.976 (inactive),0.249 (inactive),2.12 (inactive),2.89,1.26 (inactive),-0.0575,1.38,1.11,0.0857
COCCCNC(=O)[C@@H]1c2ccccc2C(=O)N(Cc2ccccc2)[C@H]1c1ccc(CO)cc1,0.726,-1.29 (inactive),-0.0108 (inactive),-0.212 (inactive),1.53,-0.167 (inactive),0.384,0.525,0.109,0.236
O=C1O[C@H](c2ccccc2)[C@H](c2ccccc2)N2[C@H]1[C@@H](C(=O)NC[C@H](O)c1ccccc1)[C@]1(C(=O)Nc3ccc(C#CC4=CCCCC4)cc31)[C@H]2c1ccccc1OCCO,1.43,2.2 (inactive),-0.874 (inactive),2.64 (inactive),1.64,-0.0991 (inactive),0.107,0.545,0.786,0.032
CO[C@H]1O[C@H](CO)[C@@H](OC(=O)Nc2ccc(Oc3ccccc3)cc2)[C@H](OC(=O)Nc2ccc3c(c2)OCO3)[C@@H]1OC(=O)Nc1ccc2c(c1)OCO2,1.53,2.21 (inactive),1.22 (inactive),8.57 (active),3.04,1.36 (inactive),0.237,0.866,1.07,0.367
CCCCC(=C=CC[C@@H](O)c1cccc(OCCO)c1)C[C@@H](O)c1ccccn1,1.55,-0.937 (inactive),-0.606 (inactive),-0.725 (inactive),2.07,0.149 (inactive),-0.207,1.46,1.01,-0.099
COCCCNC(=O)[C@@]1(Cc2ccccc2)N=C(c2ccc(OCCCO)cc2)O[C@H]1c1ccccc1CN=[N+]=[N-],1.56,-0.201 (inactive),0.351 (inactive),0.463 (inactive),3.16,1.06 (inactive),0.277,0.445,1.05,0.163
CC(=O)Nc1cc(Br)ccc1C(=O)NCc1ccccc1,0.717,-1.76 (inactive),-6.28 (inactive),-1.98 (inactive),2.06,0.0591 (inactive),-0.0778,-0.0557,0.199,-0.111
C=C(CCCC)/C(=C/C[C@H](OC(C)=O)c1ccccc1OCCO)c1cnc2ccccc2c1,1.32,0.617 (inactive),-0.654 (inactive),0.826 (inactive),1.15,0.02 (inactive),-0.235,0.788,1.1,-0.142
C=CCN1C(=O)[C@]2(O[C@H](CCO)[C@@H]([Si](C)(C)c3ccc(OC)cc3)[C@@H]2C)c2cc(N(C=O)c3ccccc3)ccc21,1.47,1.28 (inactive),0.859 (inactive),36.9 (active),1.19,1.03 (inactive),-0.121,-0.0888,0.649,-0.0947
NC(=O)NCC#Cc1ccc2c(c1)[C@]1(C(=O)N2)[C@H](C(=O)O)[C@H]2C(=O)O[C@H](c3ccccc3)[C@H](c3ccccc3)N2[C@@H]1c1ccc(O)cc1,0.167,0.0288 (inactive),-0.856 (inactive),-0.483 (inactive),0.68,-1.16 (inactive),0.883,0.758,0.767,0.0156
CC(c1ccccc1)C(O)C1C=CC2C(=O)N(C)C(=O)C2N1NC(=O)OC(C)(C)C (stereo not given),1.39,0.476 (inactive),0.0391 (inactive),0.299 (inactive),3.43,0.0596 (inactive),0.12,0.01,1.05,-0.0859
[N-]=[N+]=Nc1ccccc1[C@H]1OC(c2ccc(OCCCO)cc2)=N[C@@]1(CCS(=O)(=O)c1ccccc1)C(=O)NCc1ccccc1,1.57,-0.832 (inactive),0.342 (inactive),2.23 (inactive),3.63,-0.443 (inactive),0.154,0.669,1.1,0.174
COC(=O)[C@@]1(Cc2ccccc2)[C@H]2c3cc(C(=O)N4CCCC4)n(Cc4c(CO)[nH]cc(C)c4=O)c3C[C@H]2CN1C(=O)c1ccccc1,0.138,-0.0602 (inactive),0.94 (inactive),0.171 (inactive),3.18,-0.799 (inactive),0.539,-0.218,0.12,0.0478
COC(=O)[C@@]1(Cc2ccccc2)[C@H]2c3cc(C(=O)N(C)C)n(CCc4c[nH]c5ccc(O)cc45)c3C[C@H]2CN1C(=O)c1ccccc1,0.937,-1.09 (inactive),1.25 (inactive),0.405 (inactive),3.11,0.488 (inactive),0.583,0.626,0.751,-0.0234
C#CCNCc1ccccc1,-0.0993,-0.514 (inactive),-0.749 (inactive),-0.157 (inactive),-0.0541,-0.276 (inactive),-0.161,0.235,0.527,-0.0435
